A short description of this experiment: probe aDKK1 binding to arrayed compounds – biochemical, biotinylated probe, 635/667 nm fluorescence, primary screen (AID 1099).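 Also: score merges 667nm spot fluorescence with signal to noise across triplicate slides; reference of the scale not given here.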 As to conditions: small-molecule microarray, higher = more signal.
For `COc1ccc([Si](C)(C)[C@@H]2[C@@H](CC(=O)N3CCC[C@H]3CO)O[C@]3(C(=O)N(C)c4c(Br)cc(C)cc43)[C@H]2C)cc1`, the composite z-score came out at 0.0781.
`CN(C)CCCCCCNC(=O)[C@H]1C[C@H]2C(=O)N[C@@H](CCCCN)C(=O)N2[C@H]1c1ccc(O)cc1`: the composite z-score amounted to 2.83.
As to `COCC(=C=CC[C@H](O)c1ccc(OCCO)cc1)C[C@H](O)c1cc(Cl)cc(Cl)c1O`, the composite z-score was -0.268.
To `COc1cc(C(O)C2C=CC3C(=O)N(c4ccccc4)C(=O)C3N2Nc2ccc(C#N)cc2)cc(OC)c1OC` (configuration not stated) belongs 1.45; to `N#Cc1ccc(NN2C(C(O)c3ccc([N+](=O)[O-])cc3)C=CC3C(=O)N(c4ccccc4)C(=O)C32)cc1` (configuration not stated), 0.829.
Turning to `CC(=O)NCCCC[C@@H]1NC(=O)[C@@H]2C[C@H](C(=O)NCCCCCCNC(=O)CS)[C@H](c3ccc(O)cc3)N2C1=O`, the composite z-score is -0.194.
The value for `CCOC(=O)C[C@H]1[C@H](OC(=O)Cc2ccc3c(c2)OCO3)[C@@H](NC(=O)c2ccc(-c3ccccc3)cc2)c2cc(OCCCO)ccc2N1C(=O)c1ccccc1` was -0.0183.
To `O=C1O[C@@H](c2ccccc2)[C@@H](c2ccccc2)N2[C@@H](c3ccccc3OCCO)[C@]3(C(=O)Nc4ccc(C#CC5(O)CCCCCC5)cc43)[C@@H](C(=O)Nc3nc4ccccc4s3)[C@H]12` belongs -0.0444; to `Cc1ccccc1C(O)C1C=CC2C(=O)N(C)C(=O)C2N1N1CCCCC1` (configuration not stated), 0.837.
The value for `COCCOC(=O)N1C(=O)[C@@]2(c3ccccc31)[C@H](C(=O)Nc1nc3ccccc3s1)[C@H]1C(=O)O[C@H](c3ccccc3)[C@H](c3ccccc3)N1[C@@H]2c1ccc(OCCO)cc1` was 0.186; that for `CC(C)C[C@@H]1NC(=O)[C@H]2C[C@@H](C(=O)NCCCCCNC(=O)CS)[C@@H](c3cccc(OCCO)c3)N2C1=O` was -0.0356.
Take `COc1ccc(C#Cc2ccc3c(c2)[C@]2(C(=O)N3)[C@H](c3ccc(O)cc3)N3[C@H](c4ccccc4)[C@H](c4ccccc4)OC(=O)[C@H]3[C@@H]2C(=O)NC[C@H](O)c2ccccc2)cc1`: the composite z-score worked out at 0.155.
In the case of `O=C1OCC=C[C@H]2OC34C=CCN(c5ccc(Cl)cc5)C(=O)[C@H]3N(CCCCCCO)C(=O)[C@@H]4[C@@H]12` (some centres not stated), the composite z-score came out at 0.0526.
For the molecule `C=CCOC(=O)[C@H]1[C@@H]2C(=O)O[C@@H](c3ccccc3)[C@@H](c3ccccc3)N2[C@@H](c2ccc(OCCOC(=O)[C@@H]3C[C@@H]4C(=O)N5CCC[C@H]5C(=O)N4[C@@H]3c3ccc(O)cc3)cc2)[C@]12C(=O)Nc1ccccc12`, the composite z-score is -0.294.
The value for `CCCC[C@H]1OB(O)C[C@H]2C1=C(C)C[C@H]1C(=O)N(Cc3ccccc3)C(=O)[C@H]12` was -0.109.
To `CCCC[C@@H]1C[C@H]1[C@@H](NC(=O)c1ccc(-c2ccccc2)cc1)c1ccc(-c2ccccc2)cc1` belongs 0.126; to `COCC(=C=CC[C@@H](O)c1ccc(CO)o1)CCO`, -0.239.
To `Cc1ccc(S[C@]2(C(=O)NCc3ccccc3)CC(=O)N(Cc3ccccc3Cl)[C@@H]2c2ccc(CO)cc2I)cc1` belongs 0.302; to `CC=CC(O)C1C=CC2C(=O)N(c3ccccc3)C(=O)C2N1Nc1ccc(C(C)C)cc1` (configuration not stated), 0.75; to `COCCOC(=O)N1C(=O)[C@@]2(c3ccccc31)[C@H](C(=O)NC[C@H](O)c1ccccc1)[C@H]1C(=O)O[C@H](c3ccccc3)[C@H](c3ccccc3)N1[C@@H]2c1ccc(OCCO)cc1`, 0.0185.
In the case of `[N-]=[N+]=NCc1ccccc1C[C@@]1(C(=O)NCC(O)CO)N=C(c2ccc(OCCCO)cc2)O[C@@H]1c1ccccc1CN=[N+]=[N-]` (some centres not stated), the composite z-score is -0.0331.
In turn, `COc1ccc(C#Cc2ccc3c(c2)[C@]2(C(=O)N3)[C@H](C(=O)NC[C@H](O)c3ccccc3)[C@H]3C(=O)O[C@H](c4ccccc4)[C@H](c4ccccc4)N3[C@@H]2c2ccccc2OCCO)cc1` registered a composite z-score of 0.408.
The molecule `COC(=O)[C@@]1(Cc2ccccc2)[C@H]2c3cc(C(=O)N(C)C)n(Cc4cc(C)n(C)n4)c3C[C@H]2CN1C(=O)c1ccccc1` displayed a composite z-score of 0.866.
`C#CCN(C(/C=C/c1ccccc1)CO)C(C(=O)O)c1ccccc1` (configuration not stated) came in with a composite z-score of -0.285.
The value for `COc1ccc([Si](C)(C)[C@@H]2[C@@H](CCn3cc([C@H](O)c4ccccc4)nn3)O[C@]3(C(=O)N(Cc4cccc(N5CCOC5=O)c4)c4ccccc43)[C@H]2C)cc1` was -0.231.
The molecule `Cc1ccc(S[C@]2(C(=O)O)CC(=O)N(C3Cc4ccccc4C3)[C@@H]2c2ccc(CO)cc2I)cc1` showed a composite z-score of 0.425.
The value for `CCOC(=O)C[C@H]1[C@H](OC(=O)c2ccc(-c3ccccc3)cc2)[C@@H](NC(=O)Cc2ccc(OC)cc2)c2cc(OCCCO)ccc2N1C(=O)c1ccc2ccccc2n1` was 0.593.
